Bioassay records (PubChem BioAssay)
FAS TE block: inhibitors of human fatty acid synthase thioesterase domain. recombinant FAS-TE, OMFH fluorogenic substrate, fluorescence endpoint. inhibition, % at 15 µM. actives 0.67% (n = 360,000). AID 602261;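 active means compounds whose normalised, plate-corrected inhibition of enzyme fluorescence in the single-dose primary screen is 50% or more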;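 further: 0% = DMSO with enzyme and 100% = substrate without enzyme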
H9c2 protect: modulators protecting cardiomyocytes from myocardial damage. H9c2 cardiomyocytes, H2O2 injury protection, ATPLite, 2 h. protection from H2O2 cell death, % at 20 µM. actives 0.63% (n = 360,000);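 active means compounds giving at least 50% protection of heart cells from peroxide-induced death in the single-dose screen, raw or plate-pattern-corrected value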;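 further: 0% = DMSO wells with peroxide and 100% = DMSO wells without peroxide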
PfG6PD inh: PfG6PD (Plasmodium falciparum) enzyme inhibition | AID 504690 | PfGluPho enzyme, NADPH resazurin-diaphorase fluorescence | actives 0.78% (n = 350,000) | inhibition, % at 20 µM;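 active means inhibition reaching at least a set limit at 20 µM in the primary screen, cut at about 59% in these data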;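 further: 0% = DMSO wells with substrate and 100% = DMSO wells lacking glucose-6-phosphate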
aDG glyco up: increases alpha dystroglycan glycosylation; AID 624168; Pro5-aDG cells, alpha-DG glycosylation AlphaScreen (IIH6); 0% Pro5, 100% B10-LARGE cell signal; activation, % at 10 µM; actives 0.22% (n = 360,000);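 active means activation of at least 8% versus controls, or a plate z-score of at least 8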;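 further: Pro5 are CHO cells carrying HIG-tagged alpha-DG that lacks glycosylation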
CRFR2-BP antag: CRF-BP/CRF-R2 complex antagonism | inhibition, % at 11.8 µM | HEK293 CRF-R2/CRF-BP, CRF-induced calcium fluorescence | actives 0.59% (n = 350,000);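 active means inhibition of the ligand-induced calcium signal above about 50% at the single tested concentration, limit read from the data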
CRFR2-BP ag: agonists of human CRF-binding protein/CRF-R2 receptor complex | actives 0.46% (n = 350,000) | HEK293 CRF-R2/CRF-BP, calcium dye fluorescence (FLIPR); percent of saturating CRF peptide response | activation, % at 13.2 µM;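 active means activation of at least 50%, plus an integration ratio under a set limit after plate pattern correction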;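 further: plate controls were neutral control wells without compound for no effect and CRF at EC100 for full effect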
PfG6PD confirm: PfG6PD inhibition, single-dose confirmed | AID 504753 | shares compounds with PfG6PD inh | actives 34% (n = 2,400) | inhibition, % at 20 µM | recombinant PfGluPho, NADPH-diaphorase-resazurin fluorescence;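 active means inhibition of at least 50% at 20 µM in any single replicate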;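 further: 0% = DMSO with substrate and 100% = DMSO lacking glucose-6-phosphate substrate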
Diaph ctr 10uM: inhibits diaphorase or oxidizes, flagging false PfG6PD hits; shares compounds with PfG6PD inh; inhibition, % at 20 µM; actives 39% (n = 820); diaphorase-coupled resazurin reduction, fluorescence, NADPH 10 uM;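 active means average inhibition reaching 50% or more with the compound at 20 µM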;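 further: resorufin red fluorescence formed as diaphorase reduces resazurin using NADPH; 0% = DMSO with enzyme and 100% = DMSO without enzyme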
Diaphorase 30uM: counter-screen for P. falciparum G6PD inhibitors: diaphorase inhibitors, oxidizers. shares compounds with PfG6PD inh. Diaphorase/resazurin coupled assay, resorufin fluorescence, 30 uM NADPH. inhibition, % at 20 µM. actives 29% (n = 820);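 active means inhibition averaging 50% or more, tested at 20 µM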;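 further: 0% = DMSO with enzyme and 100% = DMSO wells lacking diaphorase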
Numbers without * were called inactive. Compounds with a hit are over-represented: about 3.2% of the library has one in this group of screens.

Screening CCCC(=O)NC1=C(N2CC2)C(=O)C(NC(=O)CCC)=C(N2CC2)C1=O returned FAS TE block -5.5, H9c2 protect -13.2, PfG6PD inh 81.2*, aDG glyco up 4.0, CRFR2-BP antag 3.6, CRFR2-BP ag -1.6, PfG6PD confirm 93.5*, Diaph ctr 10uM 84.9* and Diaphorase 30uM 81.5*.
Screening COC(=O)C12CCc3c(ccc4cc(OC)ccc34)C1=CC(=O)C2 (configuration not stated) returned FAS TE block 0.3, H9c2 protect -0.8, PfG6PD inh 71.3*, aDG glyco up 0.9, CRFR2-BP antag 60.5*, CRFR2-BP ag -1.9 and PfG6PD confirm 28.1.
CCCC(=O)Nc1ccc(N2CCN(CC)CC2)c(Cl)c1 was read as FAS TE block -4.8, H9c2 protect -1.1, PfG6PD inh 25.9, aDG glyco up 0.1, CRFR2-BP antag -20.4 and CRFR2-BP ag 0.5.
`O=C1NCN(c2ccccc2)C12CCN(C(c1nnnn1C1CCCC1)C1CC1)CC2` (configuration not stated) gave FAS TE block -6.9, H9c2 protect 4.0 and aDG glyco up 0.5.
`C/C=C1/C[C@@H](C)[C@](O)(CO)C(=O)OCC2=CCN3CC[C@@H](OC1=O)[C@@H]23` gave FAS TE block -3.2, H9c2 protect -2.8, PfG6PD inh 17.8, aDG glyco up 0.2, CRFR2-BP antag 1.5 and CRFR2-BP ag 0.2.
Screening CN(C)c1ccc(C=C2C(=O)NC(=S)NC2=O)cc1 returned FAS TE block -8.5, H9c2 protect -3.0, PfG6PD inh 68.8*, aDG glyco up 0.2, CRFR2-BP antag 14.9, CRFR2-BP ag -4.5 and PfG6PD confirm 41.0.
`CNC(=O)Oc1ccccc1C1CCCCC1` gave FAS TE block -2.2, H9c2 protect -1.9, PfG6PD inh -5.2, aDG glyco up -0.4, CRFR2-BP antag 9.8 and CRFR2-BP ag -0.8.
CC(C)N(C(=O)CCl)c1ccccc1 was read as FAS TE block -2.0, H9c2 protect 2.1, PfG6PD inh 8.4, aDG glyco up 0.3, CRFR2-BP antag 1.6 and CRFR2-BP ag 0.2.
For O=C(c1cc(-c2ccc(Cl)cc2)n(-c2ccc(Cl)cc2Cl)n1)N1CCOCC1 the results were FAS TE block 23.0, H9c2 protect -5.3, PfG6PD inh 82.4*, aDG glyco up 0.9, CRFR2-BP antag 6.7, CRFR2-BP ag 0.1 and PfG6PD confirm 25.4.
CC1CCN(C(CC(=O)c2ccccc2)C(=O)c2ccccc2)CC1 (configuration not stated) was read as FAS TE block 0.7, H9c2 protect -11.2, PfG6PD inh 94.3*, aDG glyco up 0.5, CRFR2-BP antag -38.1, CRFR2-BP ag -0.2 and PfG6PD confirm 0.1.
CC(=O)c1ccc2c(c1)C1C(Cl)C(Sc3ccccc3[N+](=O)[O-])CC1C(c1ccccc1)N2 (configuration not stated) was read as FAS TE block 15.8, H9c2 protect 8.5, PfG6PD inh 33.6, aDG glyco up -0.4, CRFR2-BP antag -15.6 and CRFR2-BP ag 1.6.
Screening COc1ccc(OC(=O)N(C)C[C@H]2OCc3cnnn3CCCC(=O)N([C@H](C)CO)C[C@H]2C)cc1 returned FAS TE block -5.1, H9c2 protect 16.2, PfG6PD inh 5.0, aDG glyco up -0.1, CRFR2-BP antag -7.5 and CRFR2-BP ag -2.2.
`Cc1ccc(OC(=O)N(C)C[C@H]2OCc3cnnn3CCCC(=O)N([C@H](C)CO)C[C@@H]2C)cc1` gave FAS TE block -5.4, H9c2 protect 0.8, PfG6PD inh -3.9, aDG glyco up -0.2, CRFR2-BP antag -12.1 and CRFR2-BP ag 4.9.
CC1c2ccccc2-n2nncc2CN1C (configuration not stated) was read as FAS TE block -6.9, H9c2 protect 2.1, PfG6PD inh -1.2, aDG glyco up -0.1, CRFR2-BP antag 9.5 and CRFR2-BP ag -1.4.
`Cc1cccc(NP(=O)(Oc2ccccc2)Oc2ccccc2)c1C` gave FAS TE block 13.5, H9c2 protect 7.8, PfG6PD inh -1.1, aDG glyco up -0.1, CRFR2-BP antag 21.1 and CRFR2-BP ag 0.0.
`CCCN1CCc2cccc3c2[C@H]1Cc1ccc(O)c(O)c1-3` gave FAS TE block 2.6, H9c2 protect 50.7*, PfG6PD inh 86.2*, aDG glyco up -0.1, CRFR2-BP antag 2.2, CRFR2-BP ag 1.1, PfG6PD confirm 82.4*, Diaph ctr 10uM 28.1 and Diaphorase 30uM 10.7.
For O=C1Nc2ccc(Br)cc2C(c2ccc(Cl)cc2)=NC1O (configuration not stated) the results were FAS TE block 7.0, H9c2 protect 2.5, PfG6PD inh 99.5*, aDG glyco up 0.0, CRFR2-BP antag -35.5, CRFR2-BP ag -0.3, PfG6PD confirm 75.1*, Diaph ctr 10uM 83.3* and Diaphorase 30uM 66.8*.
Screening Cc1nn(Cc2ccccc2)c(Cl)c1C(=O)Nc1ccc(OC(F)(F)F)cc1 returned FAS TE block 7.5, H9c2 protect -8.5, PfG6PD inh 5.5, aDG glyco up 2.0, CRFR2-BP antag 8.5 and CRFR2-BP ag -0.1.
Screening c1ccc(-c2nc(N3CCOCC3)s[n+]2-c2ccccc2)cc1 returned FAS TE block -7.1, H9c2 protect -4.6, PfG6PD inh 59.1*, aDG glyco up -0.2, CRFR2-BP antag 8.6, CRFR2-BP ag 1.1, PfG6PD confirm 72.8*, Diaph ctr 10uM -23.7 and Diaphorase 30uM -24.9.
Screening CN1CC[C@@]2(C)c3cc(O)ccc3N(C)[C@@H]12 returned FAS TE block 0.4, H9c2 protect -12.5, PfG6PD inh 83.2*, aDG glyco up 0.6, CRFR2-BP antag -17.7, CRFR2-BP ag 0.1, PfG6PD confirm 103.6*, Diaph ctr 10uM 74.3* and Diaphorase 30uM 47.8.
For Cc1nc2c(=O)n(C)c(=O)nc-2n(C)n1 the results were FAS TE block 7.7, H9c2 protect -31.6, PfG6PD inh 120.2*, aDG glyco up -0.3, CRFR2-BP antag -3.5, CRFR2-BP ag 1.7, PfG6PD confirm 109.2*, Diaph ctr 10uM 98.3* and Diaphorase 30uM 102.4*.
Screening CC(C)COC(=O)N1Cc2ccccc2-n2nncc2C1 returned FAS TE block -4.7, H9c2 protect 5.7, PfG6PD inh -8.3, aDG glyco up 0.3, CRFR2-BP antag 13.5 and CRFR2-BP ag 2.2.
`c1ccc2[nH]c(CCNC3CCCCC3)nc2c1` gave FAS TE block -11.4, H9c2 protect 3.2, PfG6PD inh -7.2, aDG glyco up 0.7, CRFR2-BP antag -5.5 and CRFR2-BP ag 2.0.
